# Test results: paper PMC5913336, “True equilibrium measurement of transcription factor-DNA binding affinities using automated polarization microscopy”
# Target: T1, Zelda (Drosophila melanogaster, UniProt Q9VWC6 1319-1447)
# T1 sequence: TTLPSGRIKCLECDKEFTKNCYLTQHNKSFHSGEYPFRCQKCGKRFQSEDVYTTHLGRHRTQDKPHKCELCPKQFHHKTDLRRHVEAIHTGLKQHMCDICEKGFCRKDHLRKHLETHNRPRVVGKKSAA
# Experiment: FP; 33 mM phosphate pH 7.0, 90 mM NaCl, 0.01% Tween 20, 0.1 mM DTT, 0.5% agarose; room temperature
# Conditions: tags: N-GST (pGEX-6P-1, kept); dsDNA, one strand shown
Sequence,binding signal,Kd
AATTTCAGGGACC,12.3 Kd / Kd of best base at the position,
AATATCAGGTACC,1.65 Kd / Kd of best base at the position,
AATTTCAGGTACA,2.29 Kd / Kd of best base at the position,
AATTGCAGGTACC,1.37 Kd / Kd of best base at the position,
TATTTCAGGTACC,1.83 Kd / Kd of best base at the position,
AATTTCAGGTACG,2.98 Kd / Kd of best base at the position,
AATTTCAGGTATC,2.16 Kd / Kd of best base at the position,
AATGTCAGGTACC,1.84 Kd / Kd of best base at the position,
AACTTCAGGTACC,1.86 Kd / Kd of best base at the position,
AATTTCAGGCACC,9.39 Kd / Kd of best base at the position,
AATTTCCGGTACC,36.1 Kd / Kd of best base at the position,
CATTTCAGGTACC,1.46 Kd / Kd of best base at the position,
AATCTCAGGTACC,1.8 Kd / Kd of best base at the position,
AATTTCAAGTACC,8.76 Kd / Kd of best base at the position,
AATTTCTGGTACC,19.2 Kd / Kd of best base at the position,
AATTTTAGGTACC,4.6 Kd / Kd of best base at the position,
AATTTAAGGTACC,17.1 Kd / Kd of best base at the position,
AATTTCAGGTGCC,9.55 Kd / Kd of best base at the position,
AGTTTCAGGTACC,2.05 Kd / Kd of best base at the position,
ATTTTCAGGTACC,1.63 Kd / Kd of best base at the position,

Sequence,binding signal,Kd
AATTTCAGGTAAC,1.38 Kd / Kd of best base at the position,
AATTTCAGCTACC,15.7 Kd / Kd of best base at the position,
AATTTCAGGTCCC,10.1 Kd / Kd of best base at the position,
AATTTCAGGAACC,19.3 Kd / Kd of best base at the position,
AAGTTCAGGTACC,1.72 Kd / Kd of best base at the position,
AAATTCAGGTACC,1.56 Kd / Kd of best base at the position,
AATTTCAGGTACT,2.11 Kd / Kd of best base at the position,
AATTACAGGTACC,1.77 Kd / Kd of best base at the position,
AATTTCAGGTAGC,1.01 Kd / Kd of best base at the position,
AATTTCAGATACC,12.3 Kd / Kd of best base at the position,
AATTTCACGTACC,11.7 Kd / Kd of best base at the position,
AATTTCGGGTACC,7.8 Kd / Kd of best base at the position,
AATTCCAGGTACC,1.28 Kd / Kd of best base at the position,
GATTTCAGGTACC,2.27 Kd / Kd of best base at the position,
AATTTCATGTACC,12.8 Kd / Kd of best base at the position,
ACTTTCAGGTACC,1.87 Kd / Kd of best base at the position,
AATTTCAGGTTCC,14.1 Kd / Kd of best base at the position,
AATTTGAGGTACC,17.6 Kd / Kd of best base at the position,
AATTTCAGTTACC,9.11 Kd / Kd of best base at the position,
AATTTCAGGTACC,,~5.7 nM
